Source: PubChem
Hits are enriched below; roughly 14% of the tested compounds scored in any of these assays.
Shiga toxin inh = blocks Shiga toxin action in Vero cells; Vero cells, Shiga toxin protein synthesis inhibition reporter; inhibition, % at 38.7 µM; 290,000 compounds, 9.2% hits; in the data active means inhibition mostly above about 28%, no sharp cut-off; inactive means mostly below about 43%; further: 0% is about no effect
Giardia FBPA inh = inhibitors of Giardia lamblia fructose-1,6-bisphosphate aldolase; A8B2U2; purified Giardia FBPA; Potency, µM (highest dose often 59.6 µM), for inactives: at the top dose activity, negative = inhibition, usual class: inhibitors; 290,000 compounds, 0.71% hits; AID 2451; further: potency means the concentration at half of the fitted maximal effect; on the % scale 0 is the no-effect control and ±100 the full control effect; nearly all actives have a fitted effect of over 55% in size
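40 nM FBPA preincubated 10 min at RT with compound (up to 57.5 uM final), then substrate plus GAPDH/TPI/NAD/arsenate coupling and diaphorase/resazurin added. Fluorescence read after 20 min at RT, 525/598 nm.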
LmPK inh = LmPK (Leishmania mexicana) enzyme inhibition; AID 1721; 290,000 compounds, 0.37% hits; Potency, µM (doses to about 57.5 µM), inactives show top-dose activity change, negative = inhibition, actives largely listed as inhibitors; purified LmPK, Kinase-Glo ATP luminescence, 1 h; Q27686; further: potency means the concentration at half of the fitted maximal effect; on the % scale 0 is the no-effect control and ±100 the full control effect
Target sequence (Q27686 whole entry, looked up): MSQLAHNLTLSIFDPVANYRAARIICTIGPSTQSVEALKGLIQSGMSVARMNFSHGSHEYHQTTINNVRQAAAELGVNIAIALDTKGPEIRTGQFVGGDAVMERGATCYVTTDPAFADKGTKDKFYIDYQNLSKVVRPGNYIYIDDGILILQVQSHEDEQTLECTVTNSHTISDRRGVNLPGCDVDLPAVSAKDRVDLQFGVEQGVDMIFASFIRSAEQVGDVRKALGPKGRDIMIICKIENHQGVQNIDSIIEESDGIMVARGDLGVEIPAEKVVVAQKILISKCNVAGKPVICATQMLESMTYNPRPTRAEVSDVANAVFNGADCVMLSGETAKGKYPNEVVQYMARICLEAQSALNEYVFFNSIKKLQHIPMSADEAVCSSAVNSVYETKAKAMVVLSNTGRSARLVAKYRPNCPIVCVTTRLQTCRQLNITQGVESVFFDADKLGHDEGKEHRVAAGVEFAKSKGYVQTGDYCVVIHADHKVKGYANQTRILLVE
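Purified LmPK (0.1 nM) converted ADP (0.1 mM) to ATP with PEP (0.5 mM) in imidazole buffer pH 7.2 with KCl and MgCl2, 1 h at room temperature. ATP was read by Kinase-Glo luminescence; data normalized to uninhibited and no-enzyme controls.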
Cycloheximide cs = affects cycloheximide protein synthesis inhibition readout, counter-screen | cell reporter, cycloheximide protein synthesis inhibition counterscreen | AID 2314 | max response, % | 300,000 compounds, 12% hits; in the data active means max response mostly above about 13%, no sharp cut-off; inactive means mostly below about 14%; further: read at 38.3 µM for the half of the compounds with a filed dose; 0% is about no effect
NS1 function inh = inhibitors of influenza NS1 protein function; Potency, µM (titrated, usually from 46.1 µM), without a hit: at the highest dose activity, positive = more growth; 270,000 compounds, 0.4% hits; AID 2326; calls by dose curve; further: potency means the concentration at half of the fitted maximal effect; actives are rising curves; nearly all actives have a fitted effect of over 50% in size
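Recovery from NS1-induced slow growth read by OD600 in budding yeast switched to galactose assay medium (pH 6.0, -URA) at 1:100 dilution. Compound 23 nl per well; the matching strain lacking NS1 serves as control.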
The depositor's hits bear a star; ? = inconclusive; · = no result shown; + = active, no number. Unless noted, the call rests on the fitted dose curve; in most records, active means well fitted curve in the direction sought with a large enough effect; inconclusive means small, poorly fitted or top-dose-only effect, or another doubt; inactive means no such curve, though single readings can be large; an effect the other way counts as inactive or inconclusive.

SMILES	Shiga toxin inh	Giardia FBPA inh	LmPK inh	Cycloheximide cs	NS1 function inh
Cc1ccc(C(=O)COC(=O)c2cnccn2)cc1	-1.8	3.5%	-11.6%	-2.1	-1.9%
Cc1ccc(Nc2nnns2)cc1	-6.6	2.6%	-0.9%	5.5	-33.4%
CCOC(=O)c1sc(NC(=O)c2cccs2)nc1C	70.0*	3.5%	-19.3%	17.3*	-5.0%
Cc1cccc(OCCCC(=O)Nc2nccs2)c1	-9.2	2.5%	-1.5%	0.7	-4.8%
CCCCSC(=O)Nc1ccccc1	85.1*	-4.0%	-21.8%	31.5*	-9.1%
Oc1cc2c(cc1CN1CCN(c3ncccn3)CC1)OCO2	-10.7	·	-8.9%	1.0	-9.6%
N=C(N)SCCc1ccc(CCSC(=N)N)cc1	·	16.3%	·	·	-36.4%
Cc1ccc(-c2cc(-c3ccccc3C)[nH]n2)c(O)c1	42.2*	-5.2%	0.6%	39.8*	4.8%
Cc1nnc(SCC(=O)Nc2ccc(O)cc2)c2ccccc12	-9.8	8.5%	0.8%	11.3	-8.2%
CCOc1nc(NCc2ccco2)nc(Nc2ccc(OC)cc2)n1	28.4	-5.5%	3.5%	26.9*	-12.4%
O=[N+]([O-])c1cccc(/C=N/Nc2nccnc2Cl)c1	76.7*	-24.7%	14.1µM*	42.1*	5.9%
COc1ccc(Cc2nc3ccc(C(=O)NCc4cc(C)no4)cc3o2)cc1	65.7*	2.5%	4.2%	56.7*	2.8%
CCC(C)NC(=O)c1ccc(NS(=O)(=O)c2ccc3[nH]c(=O)[nH]c3c2)cc1 (stereo not drawn)	13.3*	·	-5.2%	28.0	-2.2%
Cc1ccc(CC(=O)Nc2nccs2)cc1C	12.8	12.1%	-3.4%	14.0	2.3%
O=C(CCCCCNC(=O)c1ccccc1)N/N=C/c1ccccc1O	25.3	?	-2.3%	25.1*	4.0%
COC(=O)c1c(-c2ccc(F)cc2)csc1NC(=O)c1ccco1	93.6*	2.9%	4.6%	60.7*	1.3%
O=C(Cc1ccc(Br)cc1)N1CCN(Cc2ccccc2)CC1	21.3	0.5%	2.0%	18.4*	-26.2%
Cc1ccc(/C=C/C(=O)Nc2nnc(C)s2)o1	61.2*	4.5%	-1.2%	8.4	-0.1%
Cc1cc2c(s1)c1cnn(Cc3ccc(F)cc3F)c(=O)c1n2C	-14.1	·	·	-2.7	·
O=C(N/N=C/c1cccnc1)c1ccc(O)cc1	40.3	4.0%	3.0%	19.5*	5.3%
COc1ccc(-c2cc(N3C(=O)Nc4ccccc4N3O)n[nH]2)cc1OC	18.6	0.2%	0.8%	13.1*	10.6%
COc1ccccc1N1C(=NC(=O)CCc2ccccc2)SC2CS(=O)(=O)CC21 (stereo not drawn)	-1.9	-13.6%	0.6%	-2.0	3.3%
S=C(NCC1CCCO1)Nc1ccccc1 (stereo not drawn)	6.3	1.3%	-4.0%	0.8	4.9%
O=C(N/N=C/C(Br)=C/c1ccccc1)c1ccc([N+](=O)[O-])cc1	4.0	3.0%	4.5%	11.3	-6.4%
CCCOc1ccc(C(=O)CCNc2ccc(C)c(Cl)c2)cc1	-11.3	-0.5%	-4.8%	-3.3	8.3%
SMILES	Shiga toxin inh	Giardia FBPA inh	LmPK inh	Cycloheximide cs	NS1 function inh
O=C(Cn1cnc2c(oc3ccccc32)c1=O)N1CCN(c2ccccc2)CC1	55.4	-7.0%	2.5%	17.1	-6.3%
Cc1ccc(NC(=O)CCOc2ccccc2)cc1	61.5*	10.3%	-0.1%	54.1*	-35.5%
O=C(Nc1nccs1)C1Cc2ccccc2CN1S(=O)(=O)c1ccc(F)cc1 (stereo not drawn)	94.1*	0.4%	0.3%	48.2*	-6.3%
COc1cccc(NC(=O)Nc2cc(NC(=O)Nc3cccc(OC)c3)c(C)nc2C)c1	-4.8	1.7%	0.7%	5.9	18.7%
COc1ccc(-c2noc(N3CCCC(C(=O)Nc4ccc(F)cc4F)C3)n2)cc1 (stereo not drawn)	23.4*	2.3%	-3.8%	14.2*	-24.8%
O=C(c1cc(-c2cccs2)nc2ccccc12)N1CCN(c2ccccc2O)CC1	90.8	-12.9%	2.2%	19.0*	·
CCNc1ncc2nc(-c3cccs3)c(=O)n(CCc3ccccc3)c2n1	·	-8.4%	·	·	·
CC(C(=O)O)n1nc(-c2ccccc2)c2ccccc21 (stereo not drawn)	-7.7	5.2%	-1.3%	-0.9	-5.0%
CC1(OC(=O)CCc2ccccc2)C(=O)C=C2C=C(c3ccsc3)OC=C2C1=O (stereo not drawn)	-7.1	-1.8%	-0.1%	-4.6	1.26µM*
Cc1ccc(NC(=O)c2ccc3ncsc3c2)cc1S(=O)(=O)N(C)C	146.4*	-8.8%	5.7%	69.5*	2.3%
Clc1ccc(Cl)c(Nc2ccnc(SCc3ccccc3)n2)c1	·	·	·	·	-12.4%
COc1cc(/C=N/Nc2cccc(C)c2)ccc1OC(=O)c1ccco1	19.7	-1.0%	-0.8%	38.6*	-4.3%
